Several values for one entry are separate records, joined by “and”; a condition that tells them apart may be missing. Equal values may be shown once. This is part of a sample that, as a whole, favours compounds with a hit. Of some 83,000 tested, about 20% had one in any assay.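 Interpretation: 100, growth as untreated; towards 0, rising growth inhibition; 0, no net growth; 0 to -100, cell death. Compounds scoring below 10 were considered active.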 Activity calls are given as the source filed them.
Tested on: HL-60(TB) leukemia
Test: NCI-60 one-dose screen, 48 h (100 = growth as untreated, 0 = no growth, -100 = all killed)
Details: 10 µM unless noted

SMILES | growth
Cc1cc(Cl)ccc1NC(=O)c1cc2ccccc2cc1O | 1.45% (active)
O=C(N/N=C1\c2ccccc2-c2cccc(C(=O)O)c21)c1ccc(O)cc1 | 103% (inactive)
CCOc1ccc2c(S(=O)(=O)O)cccc2c1[N+](=O)[O-] | 113% (inactive) and 95.7% (inactive)
CO[C@H]1/C=C/O[C@@]2(C)Oc3c(C)c(O)c4c(O)c(c(/C=N/N5CCN(C)CC5)c(O)c4c3C2=O)NC(=O)/C(C)=C\C=C\C(C)[C@H](O)[C@@H](C)[C@@H](O)[C@@H](C)[C@@H](OC(C)=O)[C@@H]1C (stereo partly drawn) | 104% (inactive)
COc1cc(C2NC(=O)c3ccccc3N2)ccc1OCCCCCOc1c(OC)cc(C2=NOC(c3cc(OC)c(OC)c(OC)c3)C2)cc1OC (stereo not drawn) | 68.3% (inactive)
Cc1cc(S(=O)(=O)/N=C(\N)n2nc(C)c(C)c2C)c(SCc2ccccc2)cc1Cl | 81.9% (inactive)
CCN1C[C@@H](C)n2c(c(O)c3c(=O)n(Cc4ccc(F)c(Cl)c4)nc(C(=O)NC)c32)C1=O | 36.7% (inactive)
COc1cc(-c2csc(NC(=O)Nc3ccc(Cl)cc3)n2)cc(OC)c1OC | 2.62% (active)
Clc1ccc2nc(Cl)c3ccccc3c2c1 | 92.3% (inactive)
N#CC1C(C#N)C2c3ccccc3C=CN2C1C(=O)c1ccc(Br)cc1 (stereo not drawn) | 101% (inactive)
COc1cc2oc(-c3ccc(O)cc3)cc(=O)c2c(O)c1I | 99% (inactive)
Cn1cnc2c(F)c(Nc3ccc(Br)cc3F)c(C(=O)NOCCO)cc21 | 16.6% (inactive)
COc1cc2c(c(OC)c1OC)-c1ccc(OC)c(=O)cc1[C@@H](NC(C)=O)CC2 | -36% (active) and -38.2% (active)
